Source: PubChem BioAssay AID1159580 (chemical genetic matrix, 2015)
Values joined by “and” are separate entries in the source; they are usually repeats but may differ in a detail not shown here. Equal values may be shown once. Out of some 5,500 compounds screened, about 2,000 (36%) were called active. Not shown: some 18% with an inconclusive outcome. Cut-off read from the data, not from the text of the source: active = normalized growth mostly below about 0.91 (no sharp cut-off); inconclusive = no clear call, values can overlap the other calls; inactive = mostly above about 0.92. Some of the results follow.

Assay: chemical genetic growth profiling, strain panel (AID 1159580);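 note: tested at 20 µM; growth read once vehicle control cultures reached saturation at 30 °C; 1 = growth at the plate median or of vehicle wells; lower values mean less growth of the strain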
Details: S. cerevisiae deletion strains, growth OD

Measured: normalized growth

C1CCc2nnnn2CC1
inactive: locus YAL013W, strain DEP1, active compounds read low 1.01 | locus YAL021C, strain ccr4, active compounds read low 1.01 | locus YAL026C, strain drs2, active compounds read low 1.01 | locus YAL030W, strain snc1, active compounds read low 1 | locus YAL040C, strain CLN3, active compounds read low 0.98 | locus YBL061C, strain skt5, active compounds read low 1.01 | locus YBR009C, strain hhf1, active compounds read low 1.01 | locus YBR021W, strain FUR4, active compounds read low 1.01 | locus YBR023C, strain chs3, active compounds read low 1.01 | locus YBR171W, strain sec66, active compounds read low 1.01 | locus YBR229C, strain ROT2, active compounds read low 1.01 | locus YBR231C, strain swc5, active compounds read low 1 | locus YBR279W, strain paf1, active compounds read low 1.01 | locus YCL011C, strain gbp2, active compounds read low 1 | locus YCL016C, strain dcc1, active compounds read low 1 | locus YCL029C, strain bik1, active compounds read low 1.03 | locus YCL061C, strain MRC1 (second series), active compounds read low 1 | locus YCL061C, strain MRC1, active compounds read low 0.998 | locus YCL069W, strain vba3, active compounds read low 1 | locus YCR088W, strain abp1, active compounds read low 1.02 | locus YDL005C, strain med2, active compounds read low 0.999 | locus YDL035C, strain GPR1, active compounds read low 1.01 | locus YDL040C, strain nat1, active compounds read low 1 | locus YDL074C, strain BRE1, active compounds read low 1.03 | locus YDL101C, strain DUN1, active compounds read low 1.03 | locus YDL134C, strain PPH21, active compounds read low 1.01 | locus YDL185W, strain tfp1, active compounds read low 1.01 | locus YDL192W, strain arf1, active compounds read low 1.01 | locus YDR001C, strain nth1, active compounds read low 1.01 | locus YDR069C, strain doa4, active compounds read low 1.01 | locus YDR101C, strain arx1, active compounds read low 1.01 | locus YDR137W, strain rgp1, active compounds read low 1.02 | locus YDR150W, strain NUM1, active compounds read low 1.01 and 1 | locus YDR159W, strain sac3, active compounds read low 1 | locus YDR162C, strain NBP2, active compounds read low 0.994 | locus YDR195W, strain ref2 0.985 | locus YDR297W, strain sur2, active compounds read low 1.02 | locus YDR318W, strain mcm21, active compounds read low 1.02 | locus YDR334W, strain swr1, active compounds read low 1.01 | locus YDR335W, strain msn5, active compounds read low 1.01 | locus YDR363W, strain ESC2, active compounds read low 1.01 | locus YDR388W, active compounds read low 1 | locus YDR392W, strain spt3, active compounds read low 1.03 | locus YDR502C, strain sam2, active compounds read low 1 | locus YEL003W, strain gim4, active compounds read low 1.01 | locus YEL037C, strain rad23, active compounds read low 1 | locus YEL061C, strain CIN8 (second series), active compounds read low 1.01 | locus YEL061C, strain CIN8, active compounds read low 1.01 | locus YER002W, strain NOP16, active compounds read low 1.01 | locus YER015W, strain faa2, active compounds read low 1 | locus YER016W, strain bim1, active compounds read low 1.01 | locus YER110C, active compounds read low 1.02 | locus YER111C, strain swi4, active compounds read low 1 | locus YER155C, strain BEM2 (second series), active compounds read low 1.02 | locus YER155C, strain BEM2, active compounds read low 1 | locus YER167W, strain BCK2, active compounds read low 1 | locus YFR010W, strain ubp6, active compounds read low 1.01 | locus YGL078C, strain dbp3, active compounds read low 1 | locus YGL086W, strain mad1, active compounds read low 0.99 | locus YGL173C, strain kem1, active compounds read low 1.02 | locus YGL227W, strain vid30, active compounds read low 1 | locus YGL240W, strain doc1, active compounds read low 1.01 | locus YGL248W, strain PDE1, active compounds read low 1.01 | locus YGL253W, strain hxk2, active compounds read low 1 | locus YGR078C, strain PAC10, active compounds read low 1 and 1.03 | locus YGR135W, strain pre9, active compounds read low 1.03 | locus YGR229C, strain SMI1, active compounds read low 0.969 and 1.01 | locus YGR252W, strain gcn5, active compounds read low 0.941 | locus YHR013C, strain ard1, active compounds read low 1.02 | locus YHR027C, strain rpn1, active compounds read low 1.01 | locus YHR030C, strain SLT2, active compounds read low 1.01 and 0.966 | locus YHR079C, strain IRE1 (second series), active compounds read low 1.02 | locus YHR079C, strain IRE1, active compounds read low 0.964 | locus YHR094C, strain hxt1, active compounds read low 1.01 | locus YHR129C, strain ARP1, active compounds read low 1.02 | locus YHR142W, strain chs7, active compounds read low 1.01 | locus YHR200W, strain rpn10, active compounds read low 1.01 | locus YIL066C, strain RNR3, active compounds read low 1.02 | locus YIL073C, strain SPO22, active compounds read low 1.01 | locus YIL125W, strain kgd1, active compounds read low 1 | locus YIR030C, strain dcg1, active compounds read low 1.01 | locus YJL092W, strain hpr5, active compounds read low 1 | locus YJL095W, strain BCK1 (second series), active compounds read low 1 | locus YJL095W, strain BCK1, active compounds read low 1.02 and 0.967 | locus YJL115W, strain asf1, active compounds read low 0.993 | locus YJL129C, strain trk1, active compounds read low 1.01 | locus YJL134W, strain LCB3, active compounds read low 1.01 | locus YJL154C, strain vps35, active compounds read low 1 | locus YJL164C, strain tpk1, active compounds read low 1 | locus YJL166W, strain qcr8, active compounds read low 1.01 | locus YJL168C, strain set2, active compounds read low 1.01 | locus YJL187C, strain SWE1 (second series), active compounds read low 1.04 | locus YJL187C, strain SWE1, active compounds read low 1.02 | locus YJR043C, strain POL32, active compounds read low 1.01 | locus YJR066W, strain TOR1, active compounds read low 0.921
